In the supplement of paper PMC10849652:
Targets with a hit are over-represented here; the source holds about 7,900 in all. About 0.6% of all pairs of compound and target were hits. Unmarked numbers belong to inactive results.

Experiments:
Assay in all cases: log2 fold change, soluble protein after heating vs DMSO (PISA); higher = thermal stabilisation; K562 cells, 10 uM, 30 min; active = over 0.2 and 3.5 SD of the protein, either way, in both replicates (recomputed)
saracatinib = compound: CN1CCN(CCOc2cc(OC3CCOCC3)c3c(Nc4c(Cl)ccc5c4OCO5)ncnc3c2)CC1 [saracatinib]
Procedure, shortened: (§1)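 For each measurement, 10 μM compound was applied for 30 min to K562 cells at 2×10^6 cells/mL. Aliquots were heated for 3 min across 48°C-58°C, pooled, and extracted in PBS with 0.5% NP-40 at 4°C; the supernatant after 21,000xg for 90 min was soluble protein. This was quantified by TMTpro 16plex LC-MS/MS with channel sums equalised, and thermal stability was reported relative to control samples from duplicates, on a log2 fold-change scale.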

sotrastaurin = compound: CN1CCN(c2nc(C3=C(c4c[nH]c5ccccc45)C(=O)NC3=O)c3ccccc3n2)CC1 [sotrastaurin]
Procedure, shortened: as §1

alvocidib = compound: CN1CC[C@H](c2c(O)cc(O)c3c(=O)cc(-c4ccccc4Cl)oc23)[C@H](O)C1 [alvocidib]
Procedure, shortened: as §1

Tubastatin A = compound: CN1CCc2c(c3ccccc3n2Cc2ccc(C(=O)NO)cc2)C1 [Tubastatin A]
Procedure, shortened: as §1

[1] = compound: CNC(=O)C1=CC=CC=C1NC2=NC(=NC=C2Cl)NC3=C(C=C(C=C3)N4CCOCC4)OC
Procedure, shortened: as §1

defactinib = compound: CNC(=O)c1ccc(Nc2ncc(C(F)(F)F)c(NCc3nccnc3N(C)S(C)(=O)=O)n2)cc1 [defactinib]
Procedure, shortened: as §1

rucaparib = compound: CNCc1ccc(-c2[nH]c3cc(F)cc4c3c2CCNC4=O)cc1 [rucaparib]
Procedure, shortened: as §1

[2] = compound: CNc1nc(-c2ccc3c(N)n[nH]c3c2)cc(N2C[C@@H](C(=O)NC3CCCCC3)CC[C@H]2C)n1
Procedure, shortened: as §1

encorafenib = compound: COC(=O)N[C@@H](C)CNc1nccc(-c2cn(C(C)C)nc2-c2cc(Cl)cc(NS(C)(=O)=O)c2F)n1 [encorafenib]
Procedure, shortened: as §1

[3] = compound: COC(=O)[C@H](CCSC)NC(=O)C1=C(C=C(C=C1)NC[C@H](CS)N)C2=CC=CC=C2
Procedure, shortened: as §1

[4] = compound: COC1=CC=C(C=C1)CN2C=CC3=C2C=C(C=C3)C(=O)NO
Procedure, shortened: as §1

filanesib = compound: CON(C)C(=O)N1N=C(c2cc(F)ccc2F)S[C@@]1(CCCN)c1ccccc1 [filanesib]
Procedure, shortened: as §1

zotarolimus = compound: CO[C@H]1C[C@@H]2CC[C@@H](C)[C@@](O)(O2)C(=O)C(=O)N2CCCC[C@H]2C(=O)O[C@H]([C@H](C)C[C@@H]2CC[C@H](n3cnnn3)[C@H](OC)C2)CC(=O)[C@H](C)/C=C(\C)[C@@H](O)[C@@H](OC)C(=O)[C@H](C)C[C@H](C)/C=C/C=C/C=C/1C [zotarolimus]
Procedure, shortened: as §1

idasanutlin = compound: COc1cc(C(=O)O)ccc1NC(=O)[C@@H]1N[C@@H](CC(C)(C)C)[C@](C#N)(c2ccc(Cl)cc2F)[C@H]1c1cccc(Cl)c1F [idasanutlin]
Procedure, shortened: as §1

alisertib = compound: COc1cc(Nc2ncc3c(n2)-c2ccc(Cl)cc2C(c2c(F)cccc2OC)=NC3)ccc1C(=O)O [alisertib]
Procedure, shortened: as §1

[5] = compound: COc1cc2nc(-c3cc(F)ccc3O)nc(N[C@@H]3CNC[C@H]3C(C)(C)O)c2cc1OC
Procedure, shortened: as §1

gefitinib = compound: COc1cc2ncnc(Nc3ccc(F)c(Cl)c3)c2cc1OCCCN1CCOCC1 [gefitinib]
Procedure, shortened: as §1

[6] = compound: COc1cccc2cc(-c3nc([C@H]4CC[C@H](C(=O)O)CC4)n4ncnc(N)c34)[nH]c12
Procedure, shortened: as §1

lapatinib = compound: CS(=O)(=O)CCNCc1ccc(-c2ccc3ncnc(Nc4ccc(OCc5cccc(F)c5)c(Cl)c4)c3c2)o1 [lapatinib]
Procedure, shortened: as §1

pictilisib = compound: CS(=O)(=O)N1CCN(Cc2cc3nc(-c4cccc5[nH]ncc45)nc(N4CCOCC4)c3s2)CC1 [pictilisib]
Procedure, shortened: as §1

UniProt Q9Y6R4, sequence (Q9Y6R4 whole entry, looked up): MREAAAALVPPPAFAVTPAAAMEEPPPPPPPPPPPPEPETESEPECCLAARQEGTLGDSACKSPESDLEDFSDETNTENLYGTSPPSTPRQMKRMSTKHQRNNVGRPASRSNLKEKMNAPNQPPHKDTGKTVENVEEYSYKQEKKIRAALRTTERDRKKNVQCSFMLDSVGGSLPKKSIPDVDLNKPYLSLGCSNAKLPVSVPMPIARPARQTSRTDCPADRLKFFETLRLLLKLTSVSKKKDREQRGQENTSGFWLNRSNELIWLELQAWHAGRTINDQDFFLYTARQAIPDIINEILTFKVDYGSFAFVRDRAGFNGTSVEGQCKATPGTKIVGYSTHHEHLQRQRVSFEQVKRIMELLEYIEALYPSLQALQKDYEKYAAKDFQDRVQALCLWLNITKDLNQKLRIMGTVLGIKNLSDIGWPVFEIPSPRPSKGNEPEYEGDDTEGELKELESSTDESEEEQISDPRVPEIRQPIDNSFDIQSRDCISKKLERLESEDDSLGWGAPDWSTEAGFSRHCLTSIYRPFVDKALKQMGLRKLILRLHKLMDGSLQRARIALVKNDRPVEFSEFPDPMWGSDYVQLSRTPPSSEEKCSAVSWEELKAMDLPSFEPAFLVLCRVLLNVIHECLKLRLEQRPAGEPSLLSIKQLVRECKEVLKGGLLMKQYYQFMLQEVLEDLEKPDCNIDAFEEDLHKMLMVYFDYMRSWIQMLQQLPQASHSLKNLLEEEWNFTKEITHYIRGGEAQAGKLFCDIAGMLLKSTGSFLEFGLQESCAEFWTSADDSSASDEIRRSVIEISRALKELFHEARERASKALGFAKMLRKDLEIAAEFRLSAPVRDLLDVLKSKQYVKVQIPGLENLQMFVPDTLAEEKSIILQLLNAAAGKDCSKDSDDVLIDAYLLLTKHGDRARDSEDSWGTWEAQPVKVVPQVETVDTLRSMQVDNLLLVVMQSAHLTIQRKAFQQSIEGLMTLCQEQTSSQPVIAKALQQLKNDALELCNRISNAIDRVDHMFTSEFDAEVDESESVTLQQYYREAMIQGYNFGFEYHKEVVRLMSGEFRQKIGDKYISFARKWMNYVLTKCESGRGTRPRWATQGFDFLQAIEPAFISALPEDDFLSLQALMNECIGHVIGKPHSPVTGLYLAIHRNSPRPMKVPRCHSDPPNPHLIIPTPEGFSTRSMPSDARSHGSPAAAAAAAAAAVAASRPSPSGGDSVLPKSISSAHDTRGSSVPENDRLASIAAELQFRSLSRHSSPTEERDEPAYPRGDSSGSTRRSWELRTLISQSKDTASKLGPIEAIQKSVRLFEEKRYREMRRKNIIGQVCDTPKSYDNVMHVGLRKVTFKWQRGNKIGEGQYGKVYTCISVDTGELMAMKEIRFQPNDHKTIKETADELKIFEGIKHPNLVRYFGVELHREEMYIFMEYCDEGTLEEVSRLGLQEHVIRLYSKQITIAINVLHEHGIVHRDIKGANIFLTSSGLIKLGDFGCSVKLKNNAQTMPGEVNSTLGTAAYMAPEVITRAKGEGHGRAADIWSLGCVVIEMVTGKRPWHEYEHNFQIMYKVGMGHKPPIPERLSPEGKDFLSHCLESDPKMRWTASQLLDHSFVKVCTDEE
UniProt Q9Y383, sequence (Q9Y383 whole entry, looked up): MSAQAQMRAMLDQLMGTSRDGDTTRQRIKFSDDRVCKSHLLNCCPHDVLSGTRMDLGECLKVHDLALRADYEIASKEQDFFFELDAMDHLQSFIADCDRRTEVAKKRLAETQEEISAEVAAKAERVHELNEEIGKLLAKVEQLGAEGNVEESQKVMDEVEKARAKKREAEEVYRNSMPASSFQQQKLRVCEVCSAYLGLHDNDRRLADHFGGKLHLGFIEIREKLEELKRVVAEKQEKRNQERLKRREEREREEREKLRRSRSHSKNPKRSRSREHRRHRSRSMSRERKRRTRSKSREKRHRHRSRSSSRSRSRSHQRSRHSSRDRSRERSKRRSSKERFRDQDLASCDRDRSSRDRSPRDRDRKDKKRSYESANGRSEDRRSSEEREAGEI
UniProt P49006, sequence (P49006 whole entry, looked up): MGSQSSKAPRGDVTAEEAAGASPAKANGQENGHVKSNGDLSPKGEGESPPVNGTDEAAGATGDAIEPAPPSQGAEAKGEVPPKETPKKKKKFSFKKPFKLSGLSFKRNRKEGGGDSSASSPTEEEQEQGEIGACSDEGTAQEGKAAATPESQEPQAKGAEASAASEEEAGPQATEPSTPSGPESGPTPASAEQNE
UniProt P49441, sequence (P49441 whole entry, looked up): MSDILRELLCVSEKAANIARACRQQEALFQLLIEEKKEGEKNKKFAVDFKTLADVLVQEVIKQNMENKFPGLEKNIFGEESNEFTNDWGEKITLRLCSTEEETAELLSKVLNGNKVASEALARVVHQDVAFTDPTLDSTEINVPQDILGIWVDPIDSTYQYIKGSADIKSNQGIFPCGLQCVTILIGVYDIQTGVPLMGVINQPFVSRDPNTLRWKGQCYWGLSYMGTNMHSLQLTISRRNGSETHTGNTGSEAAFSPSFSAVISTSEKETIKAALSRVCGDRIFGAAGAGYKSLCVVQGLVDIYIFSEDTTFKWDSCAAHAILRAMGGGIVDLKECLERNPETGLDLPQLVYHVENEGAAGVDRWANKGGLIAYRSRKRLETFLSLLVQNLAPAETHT
UniProt Q03252, sequence (Q03252 whole entry, looked up): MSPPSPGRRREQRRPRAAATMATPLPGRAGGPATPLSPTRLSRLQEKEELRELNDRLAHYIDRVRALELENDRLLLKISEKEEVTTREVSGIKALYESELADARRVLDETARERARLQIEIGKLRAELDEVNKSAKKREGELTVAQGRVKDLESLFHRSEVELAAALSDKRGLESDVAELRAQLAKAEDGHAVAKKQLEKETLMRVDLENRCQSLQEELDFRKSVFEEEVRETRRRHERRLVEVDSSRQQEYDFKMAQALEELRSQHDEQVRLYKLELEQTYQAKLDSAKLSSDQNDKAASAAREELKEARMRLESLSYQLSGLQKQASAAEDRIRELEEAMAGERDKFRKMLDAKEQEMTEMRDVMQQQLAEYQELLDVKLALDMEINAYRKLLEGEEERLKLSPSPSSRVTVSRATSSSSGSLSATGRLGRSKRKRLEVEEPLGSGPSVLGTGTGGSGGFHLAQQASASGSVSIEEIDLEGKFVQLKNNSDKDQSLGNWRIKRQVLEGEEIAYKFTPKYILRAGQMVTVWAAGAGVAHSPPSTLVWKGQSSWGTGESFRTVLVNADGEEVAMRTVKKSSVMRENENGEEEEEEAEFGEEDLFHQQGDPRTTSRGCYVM
UniProt Q9UI26, sequence (Q9UI26 whole entry, looked up): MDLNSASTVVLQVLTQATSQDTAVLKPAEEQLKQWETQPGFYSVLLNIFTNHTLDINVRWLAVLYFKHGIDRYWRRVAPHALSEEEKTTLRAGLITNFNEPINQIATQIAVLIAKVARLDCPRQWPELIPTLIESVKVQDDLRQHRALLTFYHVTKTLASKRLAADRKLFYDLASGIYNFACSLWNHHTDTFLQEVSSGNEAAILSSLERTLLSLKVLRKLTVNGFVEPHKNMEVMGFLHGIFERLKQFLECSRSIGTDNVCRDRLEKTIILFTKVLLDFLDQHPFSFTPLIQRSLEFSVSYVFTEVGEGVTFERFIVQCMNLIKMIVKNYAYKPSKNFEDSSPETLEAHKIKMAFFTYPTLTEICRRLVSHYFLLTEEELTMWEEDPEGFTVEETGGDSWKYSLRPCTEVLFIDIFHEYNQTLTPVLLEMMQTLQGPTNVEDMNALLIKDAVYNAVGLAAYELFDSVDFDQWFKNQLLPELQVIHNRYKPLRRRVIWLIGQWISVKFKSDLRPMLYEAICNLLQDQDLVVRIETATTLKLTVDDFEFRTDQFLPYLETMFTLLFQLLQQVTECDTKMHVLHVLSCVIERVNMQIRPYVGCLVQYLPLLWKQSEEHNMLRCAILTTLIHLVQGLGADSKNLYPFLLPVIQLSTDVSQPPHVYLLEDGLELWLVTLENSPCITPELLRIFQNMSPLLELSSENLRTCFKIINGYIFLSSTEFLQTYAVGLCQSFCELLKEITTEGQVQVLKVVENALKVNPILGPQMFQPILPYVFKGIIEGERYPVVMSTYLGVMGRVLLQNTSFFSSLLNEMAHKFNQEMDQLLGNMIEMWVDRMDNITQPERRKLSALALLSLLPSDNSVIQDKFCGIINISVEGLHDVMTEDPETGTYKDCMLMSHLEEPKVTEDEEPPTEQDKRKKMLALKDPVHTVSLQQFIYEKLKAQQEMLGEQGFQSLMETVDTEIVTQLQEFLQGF
UniProt Q32MZ4, sequence (Q32MZ4 whole entry, looked up): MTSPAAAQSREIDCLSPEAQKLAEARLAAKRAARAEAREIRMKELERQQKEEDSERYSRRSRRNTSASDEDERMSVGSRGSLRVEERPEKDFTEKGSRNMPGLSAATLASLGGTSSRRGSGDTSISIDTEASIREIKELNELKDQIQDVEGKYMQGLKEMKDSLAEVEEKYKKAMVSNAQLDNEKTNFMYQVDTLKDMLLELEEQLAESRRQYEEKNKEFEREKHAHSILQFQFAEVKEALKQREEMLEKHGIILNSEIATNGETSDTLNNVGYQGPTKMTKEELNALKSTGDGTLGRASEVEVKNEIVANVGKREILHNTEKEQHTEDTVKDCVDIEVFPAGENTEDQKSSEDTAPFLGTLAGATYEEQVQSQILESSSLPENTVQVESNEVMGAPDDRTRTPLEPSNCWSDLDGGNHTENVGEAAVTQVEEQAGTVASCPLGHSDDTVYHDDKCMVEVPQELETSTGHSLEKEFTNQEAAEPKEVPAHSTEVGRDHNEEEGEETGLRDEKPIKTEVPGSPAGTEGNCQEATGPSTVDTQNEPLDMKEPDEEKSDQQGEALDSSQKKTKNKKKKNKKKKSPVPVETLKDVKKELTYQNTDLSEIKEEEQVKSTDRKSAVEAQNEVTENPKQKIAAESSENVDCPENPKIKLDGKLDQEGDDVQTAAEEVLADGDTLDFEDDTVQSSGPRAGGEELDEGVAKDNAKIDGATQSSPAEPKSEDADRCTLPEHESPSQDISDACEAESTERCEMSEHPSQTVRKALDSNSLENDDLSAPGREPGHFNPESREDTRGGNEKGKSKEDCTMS

Target	log2 fold change (saracatinib)	log2 fold change (sotrastaurin)	log2 fold change (alvocidib)	log2 fold change (Tubastatin A)	log2 fold change [1]	log2 fold change (defactinib)	log2 fold change (rucaparib)	log2 fold change [2]	log2 fold change (encorafenib)	log2 fold change [3]	log2 fold change [4]	log2 fold change (filanesib)	log2 fold change (zotarolimus)	log2 fold change (idasanutlin)	log2 fold change (alisertib)	log2 fold change [5]	log2 fold change (gefitinib)	log2 fold change [6]	log2 fold change (lapatinib)	log2 fold change (pictilisib)
MARCKSL1 (UniProt P49006)	0.02	0.315 (active)	-0.005	-0.043	0.013	0.007	-0.035	0.063	-0.04	-0.008	-0.074	0.002	-0.033	-0.011	-0.093	0.073	-0.027	0.028	-0.061	0.026
IPO11 isoform 2 (UniProt Q9UI26)	0.048	-0.02	-0.006	-0.043	0.01	-0.013	-0.053	-0.03	-0.004	0.012	0.036	-0.045	0.002	-0.087	-0.023	-0.006	-0.049	0.04	0.005	0.028
ILRUN (UniProt Q9H6K1)	-0.132	-0.029	-0.022	0.116	0.023	-0.036	0.037	0.049	0.045	0.121	-0.051	-0.016	0.042	-0.101	-0.03	-0.002	0.048	0.09	0.08	–
MAP4 (UniProt P27816)	0.017	0.019	0.042	-0.029	-0.014	0.016	0.009	-0.029	-0.001	0.031	-0.002	0.022	-0.029	0.028	-0.034	-0.027	-0.019	-0.003	-0.002	-0.078
MIA2 (UniProt Q96PC5)	0.003	-0.106	-0.052	-0.013	0.021	-0.085	0.074	-0.001	0.07	0.037	-0.017	0.121	0.037	-0.017	0.069	0.027	0.034	-0.109	0.029	-0.019
INPP1 (UniProt P49441)	0.071	0	-0.011	0.061	0.044	-0.032	-0.029	0.048	0.038	-0.038	-0.086	-0.019	0.048	-0.123	-0.056	0.101	-0.031	0.03	-0.049	-0.116
LRRFIP1 (UniProt Q32MZ4)	0.017	0.047	0.014	-0.005	-0.009	-0.01	-0.01	-0.034	-0.019	0.022	-0.014	0.022	-0.034	0.019	-0.031	0.023	-0.007	0.025	-0.012	-0.027
IMMP1L (UniProt Q96LU5)	-0.041	-0.005	0.039	-0.024	-0.01	0.011	-0.039	-0.102	-0.037	-0.027	-0.041	-0.067	-0.034	-0.067	-0.252 (active)	0.005	-0.022	0.016	-0.062	–
MGST1 (UniProt P10620)	0.042	-0.013	0.01	-0.174	0.009	-0.037	0.003	0.021	-0.147	0.018	0.039	-0.019	0.006	-0.06	0.013	0.152	-0.036	-0.043	-0.009	0.112
LUC7L2 (UniProt Q9Y383)	0.022	-0.01	-0.246	0.007	-0.304 (active)	-0.267 (active)	-0.077	-0.047	0.065	0.03	0.05	0.121	0.113	0.093	-0.032	-0.048	-0.052	0.008	0.04	0.095
MAGI1 (UniProt Q96QZ7)	-0.013	-0.064	-0.019	-0.017	0.021	-0.007	0.012	0.024	0.059	-0.009	-0.031	0.053	-0.044	0.084	-0.01	0.005	0.042	-0.012	0.01	0.053
MAP3K4 isoform 2 (UniProt Q9Y6R4)	0.077	0.034	-0.093	-0.038	0.153	-0.008	0.006	-0.002	-0.023	0.029	0.004	-0.037	0.003	-0.023	-0.043	0.03	0.034	0.086	0.024	0.11
ILVBL (UniProt A1L0T0)	-0.022	0.135	-0.162	-0.02	0.002	-0.054	-0.024	0.052	0.059	0.019	-0.008	0.006	0.072	-0.106	-0.088	-0.001	0.075	0.082	-0.011	0.031
LMNB2 (UniProt Q03252)	-0.031	-0.127	-0.02	0.02	0.027	-0.201	-0.085	-0.073	-0.009	0.049	-0.023	0.1	-0.064	0.099	0.004	-0.005	-0.001	0.069	0.059	0.03
LARP1 (UniProt Q6PKG0)	-0.023	-0.029	0.12	0.059	0.05	0.089	0.11	0.004	0.039	0.01	0	0.048	-0.048	0.089	0.137	-0.001	-0.049	-0.161	0.023	-0.152
LEO1 (UniProt Q8WVC0)	-0.047	-0.085	-0.137	0.061	-0.039	-0.211	-0.151	-0.055	-0.033	-0.082	-0.038	0.021	0.175	0.023	-0.08	-0.035	0.009	-0.034	-0.032	0.009
